Results reported in PubChem BioAssay AID720518 (National Center for Advancing Translational Sciences (NCATS), 2013).
Results filed as inconclusive are left out. Where a call stands in place of a potency, no number is given. Activity calls are given as the source filed them. Calls follow the shape of the full dose curve.

Test: qHTS for Inhibitors of Cell Surface uPA Generation: Wild-type Protective Antigen (WT-PrAg) Counterscreen for Cherry-picked Compounds
Conditions: cells, WT protective antigen toxicity counterscreen; series mostly up to 115 µM
Potency is read from the fitted curve at half-maximal effect.

Row | SMILES | Potency
1 | Cn1c(SCC(=O)NNC(=O)c2ccc(Br)cc2)nnc1-c1cccnc1 | inactive
2 | O=C(Cc1n[nH]c(=O)c2ccccc12)Nc1cccc(S(=O)(=O)N2CCCCCC2)c1 | inactive
3 | CC(C)C1Oc2ccccc2N(CC(=O)NC2CCCCC2)C1=O (configuration not stated) | 36.9 µM (active)
4 | CCN(C1CCS(=O)(=O)C1)S(=O)(=O)c1ccc2ccccc2c1 (configuration not stated) | inactive
5 | CCC1(CC)NC(=O)N(CC(=O)OCC(=O)c2cc(C)c(C)cc2C)C1=O | inactive
6 | O=C(O)C(Nc1nc(C(F)(F)F)nc2ccccc12)c1ccccc1 (configuration not stated) | inactive
7 | Cc1cccc(N2C(=O)N3[C@H](c4ccc(F)cc4)[C@@H]4C(=O)N(C5CCCCC5)C(=O)[C@@H]4[C@]3(Cc3ccc(Cl)cc3)C2=O)c1 | inactive
8 | CC(C)Cn1cnc2c(N)nc3ccccc3c21 | inactive
9 | CCc1ccc(NC(=O)Cn2cnc([N+](=O)[O-])c2)cc1 | inactive
10 | Cc1ccc(NC(=O)c2ccc(=O)[nH]n2)cc1S(=O)(=O)Nc1ccccc1Cl | inactive
11 | COCC(=O)N1Cc2ccccc2-n2nncc2C1 | inactive
12 | Cc1cc(OC(C)C(=O)NCc2ccccn2)c2c(C)cc(=O)oc2c1 (configuration not stated) | inactive
13 | CSc1nc(-c2ccccc2)nc(C(Cl)Cl)n1 | inactive
14 | Cc1nc(SCC(=O)NCCN2C(=O)CSC2=O)nc(C)c1C | inactive
15 | CCOC(=O)[C@H]1[C@H]2COc3ccc(Br)cc3[C@@H]2N2C(=O)c3c(C)cc(C)cc3NC(=O)[C@@]12C | inactive
16 | O=C(O)CC1(CC(=O)NCc2ccc(Cl)cc2)CCCCC1 | inactive
17 | CN1CCN(C2=Nc3ccccc3Oc3ccc(Cl)cc32)CC1 | inactive
